The target in experiment [1] is Thioredoxin reductase 1, cytoplasmic (Rattus norvegicus) (UniProt O89049). In words: qHTS Assay for Substrates of Mammalian Selenoprotein Thioredoxin Reductase 1 (TrxR1) (AID 488772).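 Further: NADPH fluorescence in the first read after selenite addition and not the 8 min delta; series mostly up to about 57 µM; 0% is about no effect; a drop in NADPH fluorescence below the no-compound background marks a TrxR1 substrate.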 The procedure, abridged:
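Quantitative HTS in Tris-HCl buffer at pH 7.5 with EDTA and Tween-20, using rat TrxR1, 400 uM NADPH and 400 uM selenite (final). A fall in initial NADPH fluorescence relative to background marked substrate behaviour.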

Experiment [2] shares this target. As to the kind of experiment: qHTS Assay for Inhibitors of Mammalian Selenoprotein Thioredoxin Reductase 1 (TrxR1) (AID 488773). Further: nearly all actives have a fitted effect of over 40% in size. Further: potency means the concentration at half of the fitted maximal effect. To be noted: Potency: inhibition. In a few lines: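 Steps: enzyme (90 nM) plus NADPH (400 uM final), 5 min at ~22 deg C; compound added, 15 min; selenite (400 uM final) added; fluorescence followed for 8 min. Concentration-response curves derived from the normalized delta values.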
For orientation: Quantitative high-throughput screening tests each substance at several concentrations.

The target in experiment [3] is Flap endonuclease 1 (Homo sapiens) (UniProt P39748). In words: qHTS Validation Assay for the Inhibitors of Human Flap endonuclease 1 (FEN1) (AID 488816). Further: potency means the concentration at half of the fitted maximal effect. The procedure, abridged: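 Readings taken at 0 and 15 min after starting the reaction with 50 nM (final) substrate supplied the signal. Compounds had first sat with 10 nM FEN1 reagent for 15 min at room temperature. Values come from Hill-equation concentration-response fits.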
Chain of Flap endonuclease 1 (Homo sapiens) (P39748 whole entry, looked up): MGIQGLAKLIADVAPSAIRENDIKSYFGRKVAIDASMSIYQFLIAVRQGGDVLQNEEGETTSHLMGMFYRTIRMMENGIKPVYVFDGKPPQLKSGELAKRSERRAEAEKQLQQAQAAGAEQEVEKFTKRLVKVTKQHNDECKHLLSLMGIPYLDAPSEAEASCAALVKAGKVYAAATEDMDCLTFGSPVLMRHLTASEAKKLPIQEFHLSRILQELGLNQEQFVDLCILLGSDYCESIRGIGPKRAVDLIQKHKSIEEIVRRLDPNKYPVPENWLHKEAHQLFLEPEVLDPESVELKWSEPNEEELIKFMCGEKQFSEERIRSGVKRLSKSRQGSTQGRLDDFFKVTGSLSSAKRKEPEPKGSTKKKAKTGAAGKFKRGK

Experiment [4] has as its target M-phase phosphoprotein 8 (Homo sapiens) (UniProt Q99549). As to the kind of experiment: qHTS Validation Assay for Inhibitors for MPP8 Chromodomain Interactions with Methylated Histone Tails (AID 488949). Further: nearly all actives have a fitted effect of over 55% in size. Further: potency means the concentration at half of the fitted maximal effect. In a few lines:
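AlphaScreen proximity signal from streptavidin donor and Ni-chelate acceptor beads (10 ug/mL each) reported binding of MPP8 to trimethyl-K9 H3(1-18) peptide, both at 50 nM. The complex formed 30 min before a 30 min compound exposure at room temperature, in PBS pH 7.4.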

Experiment [5] has as its target Chromobox protein homolog 1 (Homo sapiens) (UniProt P83916). As to the kind of experiment: qHTS Validation Assay for Inhibitors of HP1-beta Chromodomain Interactions with Methylated Histone Tails (AID 488953). Further: nearly all actives have a fitted effect of over 50% in size. Further: potency means the concentration at half of the fitted maximal effect. In a few lines:
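HP1-beta (50 nM) was preincubated 30 min at room temperature with biotinylated H3(1-18)K9me3 peptide (50 nM) in PBS pH 7.4, 0.01% Tween-20, then with compounds 30 min. AlphaScreen signal was read after streptavidin donor/nickel chelate acceptor beads (10 ug/mL final).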

The target of experiment [6] is Methanococcus maripaludis chaperonin (MmCpn) (UniProt Q6LX38). As to the kind of experiment: High-Throughput Screening for Modulators of Cytosolic Chaperonin Activity: MmCpn Primary Screen (AID 488978).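 Further: 50 nM MmCpn enzyme hydrolysing 30 µM ATP at 37 °C; 0% is about no effect.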 In a few lines:
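ATPase activity of 50 nM MmCpn was assayed with 30 uM ATP, 10 minutes at 37C, after a 5 min compound preincubation at room temperature. ADP production was read as HTRF emission at 590 and 665 nm.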

Experiment [7] has as its target D(1A) dopamine receptor (Homo sapiens) (UniProt P21728). As to the kind of experiment: HTS Assay for Allosteric Agonists of the Human D1 Dopamine Receptor: Primary Screen for Agonists (AID 488981). Further: 0% is about no effect. In a few lines:
(§1)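 Calcium flux in an inducible, force-coupled HEK293 Trex D1 line (overnight at 30 C): agonist mode is the 180 s kinetic read after compound; potentiator mode is the following 180 s read after dopamine at EC20.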

For experiment [8] the target is unchanged. As to the kind of experiment: HTS Assay for Allosteric Agonists of the Human D1 Dopamine Receptor: Primary Screen for Potentiators (AID 488982). Further: 0% is about no effect. In a few lines: as §1
For experiment [9] the target is unchanged. In words: HTS Assay for Allosteric Agonists of the Human D1 Dopamine Receptor: Primary Screen for Antagonists (AID 488983).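 Further: calcium flux response to an EC80 dopamine challenge measured with no-wash dye; nearly all actives have a fitted effect of over 65% in size.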 Further: potency means the concentration at half of the fitted maximal effect. In a few lines:
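Tetracycline-induced HEK293 T-REx cells expressing force-coupled D1 were plated overnight at 30 C, dye-loaded for calcium, and read kinetically. Compounds were pinned in, then an EC80 dopamine challenge followed after 180 s to reveal antagonism.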

Experiment [10] in a line: Validation screen for small molecules that induce genotoxicity in human embryonic kidney (HEK293T) cells expressing luciferase-tagged ELG1 (AID 493106). Further: 0% is about no effect. In a few lines: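 HEK293T cells expressing luciferase-tagged ELG1 were exposed to compound or DMSO vehicle for 16 hr at 37 °C, 5% CO2. Genotoxic stress raises ELG1 levels, so increased luciferase signal after ONE-Glo addition and 30 min at room temperature marks hits.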

Experiment [11] in a line: Nrf2 qHTS screen for inhibitors: Validation (AID 493153; active means well fitted inhibition curve with a large enough effect in the main read-out, with a control signal flat, not every such curve was filed as active; further: potency means the concentration at half of the fitted maximal effect). To be noted: Potency: luciferase luminescence; viability change: measured here: cytotoxicity max response. The procedure, abridged:
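A549 cells carrying an ARE-driven firefly luciferase reporter, in 5% FBS OPTI-MEM, were treated with compounds in concentration-response for 18-24 h at 37°C. Viability was read by CellTiter-Fluor fluorescence, then Nrf2 activity by luciferase luminescence.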

Experiment [12] is described as follows: qHTS for Inhibitors of Cell Surface uPA Generation: Validation Assay (AID 493164).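 Further: RAW 264.7 macrophage cells exposed to compound for 18 h; 0% is about no effect.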 The procedure, abridged: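 RAW 264.7, 4000 cells/well, o/n plating; cpd 7-pt 1:5 dilution 2.45 nM–38.3 uM final; 18 h, 37 C/5% CO2; ATP-Lite, 5 s luminescence exposure.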
The target of experiment [13] is Transient receptor potential cation channel subfamily V member 1 (Homo sapiens) (UniProt Q8NER1). As to the kind of experiment: HTS Assay for Compounds that Act as Enhancers of the Vanilloid Receptor 1 (AID 488979). Further: 0% is about no effect. The procedure, abridged:
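Calcium influx kinetics via Fluo-8 (480/520 nm) in TRPV1-expressing cells, 2000/well cultured overnight at 35.5C. Compound-alone read 3 min (agonist phase), followed by EC20 capsaicin challenge for 2 min (enhancer phase).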

In experiment [14] the target is Thyrotropin receptor (Homo sapiens) (UniProt P16473). As to the kind of experiment: qHTS Assay for Antagonists of the Thyroid Stimulating Hormone Receptor (AID 488980). Further: series mostly up to about 58 µM; 0% is about no effect. In a few lines: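 Inhibition of cAMP raised by EC80 TSH (4 nM final) was read by HTRF, with lysate cAMP competing against cAMP-d2 for cryptate antibody after 30 min at room temperature. The cells were transfected HEK293 held in phosphodiesterase inhibitor RO 20-1724 at 70 uM.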
Chain of Thyrotropin receptor (Homo sapiens) (P16473 whole entry, looked up): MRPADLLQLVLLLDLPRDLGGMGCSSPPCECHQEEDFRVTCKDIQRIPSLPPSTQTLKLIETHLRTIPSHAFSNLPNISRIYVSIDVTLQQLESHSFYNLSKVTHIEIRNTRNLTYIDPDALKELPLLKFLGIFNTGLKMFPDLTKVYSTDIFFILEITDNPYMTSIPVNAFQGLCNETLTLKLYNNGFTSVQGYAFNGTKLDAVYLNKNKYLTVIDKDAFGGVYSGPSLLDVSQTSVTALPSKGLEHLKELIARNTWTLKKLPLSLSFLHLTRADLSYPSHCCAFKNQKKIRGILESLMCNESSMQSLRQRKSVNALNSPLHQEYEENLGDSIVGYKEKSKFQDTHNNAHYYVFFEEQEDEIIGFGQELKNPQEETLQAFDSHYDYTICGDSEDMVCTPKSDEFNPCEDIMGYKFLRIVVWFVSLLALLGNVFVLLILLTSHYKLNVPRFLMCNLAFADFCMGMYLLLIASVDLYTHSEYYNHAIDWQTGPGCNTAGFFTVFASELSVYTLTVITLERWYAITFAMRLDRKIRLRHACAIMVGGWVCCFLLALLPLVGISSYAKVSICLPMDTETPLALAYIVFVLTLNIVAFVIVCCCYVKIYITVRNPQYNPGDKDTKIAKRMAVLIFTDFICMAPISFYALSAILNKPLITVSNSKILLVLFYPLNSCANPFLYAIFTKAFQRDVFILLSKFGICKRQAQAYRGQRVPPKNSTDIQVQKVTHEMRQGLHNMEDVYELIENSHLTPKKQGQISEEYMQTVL

Experiment [15] deals with ATPase family AAA domain-containing protein 5 (Homo sapiens) (UniProt Q96QE3). As to the kind of experiment: Validation screen for small molecules that inhibit ELG1-dependent DNA repair in human embryonic kidney (HEK293T) cells expressing luciferase-tagged ELG1 (AID 493107).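 Further: cells co-treated with the DNA-damaging agent 5-fluorouridine alongside compound; series mostly up to about 46 µM; on the % scale 0 is the no-effect control and ±100 the full control effect; inhibitors lower the ELG1-luciferase luminescence signal; nearly all actives have a fitted effect of over 70% in size.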 The procedure, abridged:
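HEK293T cells expressing luciferase-tagged ELG1 were co-treated with 5-fluorouridine and compound or DMSO for 16 hr at 37 °C, 5% CO2. Luciferase activity was then read with ONE-Glo after 30 min at room temperature; suppressed signal indicates blocked ELG1 function.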

For experiment [16], the target named is Thyrotropin-releasing hormone receptor (Homo sapiens) (UniProt P34981). As to the kind of experiment: qHTS for Small Molecule Agonists and Allosteric Enhancers of Human TRH Receptor: Validation Screen for Agonists (AID 493127;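 active means calcium activation more than 3 SD above the typical response in the agonist read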;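 further: intracellular calcium rise by fluo-8 fluorescence before TRH EC20 addition; 0% is about no effect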). To be noted: TRH receptor agonist cell assay; at 2 µM; stronger effect = higher value. The procedure, abridged: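 TRHR-expressing cells were plated overnight in serum-containing medium, then loaded with fluo-8 calcium dye at room temperature for 30 min–1.5 h. After a 10 s baseline, compound was pin-transferred and calcium fluorescence (ex 480/em 530) read kinetically for agonist response.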
Chain of Thyrotropin-releasing hormone receptor (Homo sapiens) (P34981 whole entry, looked up): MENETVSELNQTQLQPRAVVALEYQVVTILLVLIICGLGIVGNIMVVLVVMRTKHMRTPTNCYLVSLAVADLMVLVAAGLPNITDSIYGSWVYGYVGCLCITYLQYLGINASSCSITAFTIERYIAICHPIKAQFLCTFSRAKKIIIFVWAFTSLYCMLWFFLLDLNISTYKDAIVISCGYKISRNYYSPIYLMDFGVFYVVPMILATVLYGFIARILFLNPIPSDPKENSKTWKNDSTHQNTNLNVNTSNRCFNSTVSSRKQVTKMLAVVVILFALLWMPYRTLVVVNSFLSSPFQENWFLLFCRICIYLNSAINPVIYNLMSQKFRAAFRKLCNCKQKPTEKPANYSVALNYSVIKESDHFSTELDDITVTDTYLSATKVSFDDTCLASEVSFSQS

Experiment [17] deals with Galactokinase (Homo sapiens) (UniProt P51570). In words: qHTS Validation Assay for Inhibitors of Human Galactokinase (GALK) (AID 493189). Further: 0% is about no effect. In a few lines:
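Inhibition was measured as remaining ATP, detected by luciferase luminescence after a 1 h room-temperature reaction. Final conditions: 5 nM GALK, 100 uM galactose, 35 uM ATP, pH 8.0 HEPES buffer.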

Experiment [18] in a line: Validation screen for small molecules that induce DNA re-replication in SW480 colon adenocarcinoma cells (AID 504364). Further: 0% is about no effect. The procedure, abridged:
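SW480 cells seeded at 250 per well were exposed to compound or DMSO for 48 hr at 37 C, 5% CO2, then stained with Hoechst for 40 min. DNA content per nucleus was imaged (405 nm ex, 500-530 nm em).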

Inconclusive results are not listed. Activity calls are given as the source filed them. Unless noted, the call rests on the fitted dose curve; in most records, active means well fitted curve in the direction sought with a large enough effect; inconclusive means small, poorly fitted or top-dose-only effect, or another doubt; inactive means no such curve, though single readings can be large; an effect the other way counts as inactive or inconclusive.

Chain of M-phase phosphoprotein 8 (Homo sapiens) (Q99549 whole entry, looked up): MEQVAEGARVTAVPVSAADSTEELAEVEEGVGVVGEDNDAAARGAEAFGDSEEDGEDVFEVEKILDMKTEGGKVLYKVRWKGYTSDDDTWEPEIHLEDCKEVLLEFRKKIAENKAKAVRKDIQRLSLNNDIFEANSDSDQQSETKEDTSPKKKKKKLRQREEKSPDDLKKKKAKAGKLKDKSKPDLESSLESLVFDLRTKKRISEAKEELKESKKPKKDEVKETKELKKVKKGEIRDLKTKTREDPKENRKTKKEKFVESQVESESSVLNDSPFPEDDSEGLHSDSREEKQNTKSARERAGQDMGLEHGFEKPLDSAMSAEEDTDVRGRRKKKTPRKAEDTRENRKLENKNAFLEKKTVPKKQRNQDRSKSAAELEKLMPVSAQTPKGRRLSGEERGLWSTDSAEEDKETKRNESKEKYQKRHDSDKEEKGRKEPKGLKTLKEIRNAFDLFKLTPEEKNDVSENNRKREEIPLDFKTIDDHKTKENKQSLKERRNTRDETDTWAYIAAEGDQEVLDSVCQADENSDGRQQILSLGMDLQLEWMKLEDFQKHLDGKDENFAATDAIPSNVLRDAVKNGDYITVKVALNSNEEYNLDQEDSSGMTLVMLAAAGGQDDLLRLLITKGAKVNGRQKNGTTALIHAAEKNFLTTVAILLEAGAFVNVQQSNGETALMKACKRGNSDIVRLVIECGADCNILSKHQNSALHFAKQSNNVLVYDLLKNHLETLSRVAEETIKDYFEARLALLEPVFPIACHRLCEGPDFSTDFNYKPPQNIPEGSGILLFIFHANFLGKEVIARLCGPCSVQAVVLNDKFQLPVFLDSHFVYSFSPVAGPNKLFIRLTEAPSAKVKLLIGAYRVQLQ
Chain of Methanococcus maripaludis chaperonin (MmCpn) (Q6LX38 1-543): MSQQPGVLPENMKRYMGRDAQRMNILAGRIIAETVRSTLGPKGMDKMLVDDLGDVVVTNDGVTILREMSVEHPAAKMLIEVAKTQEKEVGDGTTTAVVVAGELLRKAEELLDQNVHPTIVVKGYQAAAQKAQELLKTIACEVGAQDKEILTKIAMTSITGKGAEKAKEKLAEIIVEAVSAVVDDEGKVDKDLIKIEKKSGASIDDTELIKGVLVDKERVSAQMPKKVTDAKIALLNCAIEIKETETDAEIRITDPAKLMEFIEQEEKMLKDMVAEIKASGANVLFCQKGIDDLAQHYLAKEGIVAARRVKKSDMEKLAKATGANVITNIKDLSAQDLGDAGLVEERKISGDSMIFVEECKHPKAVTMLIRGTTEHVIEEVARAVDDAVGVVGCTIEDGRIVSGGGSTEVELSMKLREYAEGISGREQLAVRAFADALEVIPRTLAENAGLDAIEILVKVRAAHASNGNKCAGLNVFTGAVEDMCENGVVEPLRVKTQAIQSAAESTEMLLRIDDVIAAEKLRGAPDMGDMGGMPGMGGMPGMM
Chain of Transient receptor potential cation channel subfamily V member 1 (Homo sapiens) (Q8NER1 whole entry, looked up): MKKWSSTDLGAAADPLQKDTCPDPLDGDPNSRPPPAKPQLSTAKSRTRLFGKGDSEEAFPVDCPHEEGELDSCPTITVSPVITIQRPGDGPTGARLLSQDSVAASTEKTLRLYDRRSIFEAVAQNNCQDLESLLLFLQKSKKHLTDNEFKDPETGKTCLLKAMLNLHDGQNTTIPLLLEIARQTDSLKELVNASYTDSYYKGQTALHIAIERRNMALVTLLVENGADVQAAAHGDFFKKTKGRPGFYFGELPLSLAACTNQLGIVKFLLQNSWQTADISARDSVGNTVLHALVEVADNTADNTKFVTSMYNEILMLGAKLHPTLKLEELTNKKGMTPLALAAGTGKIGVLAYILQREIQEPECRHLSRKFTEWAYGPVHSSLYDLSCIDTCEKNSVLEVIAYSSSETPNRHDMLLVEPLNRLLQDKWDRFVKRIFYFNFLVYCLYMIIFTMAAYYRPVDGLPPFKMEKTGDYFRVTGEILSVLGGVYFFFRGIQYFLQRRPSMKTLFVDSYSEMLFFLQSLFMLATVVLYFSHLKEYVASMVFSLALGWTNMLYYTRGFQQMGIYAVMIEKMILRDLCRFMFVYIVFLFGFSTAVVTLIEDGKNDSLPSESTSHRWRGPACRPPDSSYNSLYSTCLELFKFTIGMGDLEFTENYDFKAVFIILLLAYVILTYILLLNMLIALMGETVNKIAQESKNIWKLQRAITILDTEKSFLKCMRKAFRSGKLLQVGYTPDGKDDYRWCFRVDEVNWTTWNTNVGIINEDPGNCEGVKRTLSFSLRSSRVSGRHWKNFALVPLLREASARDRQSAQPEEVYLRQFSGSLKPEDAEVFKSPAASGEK
Chain of D(1A) dopamine receptor (Homo sapiens) (P21728 whole entry, looked up): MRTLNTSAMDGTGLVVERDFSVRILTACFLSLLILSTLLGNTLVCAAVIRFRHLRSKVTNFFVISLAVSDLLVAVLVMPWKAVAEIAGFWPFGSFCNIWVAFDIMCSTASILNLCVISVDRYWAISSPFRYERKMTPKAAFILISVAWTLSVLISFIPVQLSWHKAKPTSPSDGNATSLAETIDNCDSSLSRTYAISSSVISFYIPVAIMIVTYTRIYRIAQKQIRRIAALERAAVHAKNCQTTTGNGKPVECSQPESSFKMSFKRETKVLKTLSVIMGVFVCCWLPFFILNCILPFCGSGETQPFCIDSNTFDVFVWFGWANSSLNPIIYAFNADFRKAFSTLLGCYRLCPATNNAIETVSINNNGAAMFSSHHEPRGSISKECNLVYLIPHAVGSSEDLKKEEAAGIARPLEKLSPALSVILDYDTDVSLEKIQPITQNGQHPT
Chain of Thioredoxin reductase 1, cytoplasmic (Rattus norvegicus) (O89049 whole entry, looked up): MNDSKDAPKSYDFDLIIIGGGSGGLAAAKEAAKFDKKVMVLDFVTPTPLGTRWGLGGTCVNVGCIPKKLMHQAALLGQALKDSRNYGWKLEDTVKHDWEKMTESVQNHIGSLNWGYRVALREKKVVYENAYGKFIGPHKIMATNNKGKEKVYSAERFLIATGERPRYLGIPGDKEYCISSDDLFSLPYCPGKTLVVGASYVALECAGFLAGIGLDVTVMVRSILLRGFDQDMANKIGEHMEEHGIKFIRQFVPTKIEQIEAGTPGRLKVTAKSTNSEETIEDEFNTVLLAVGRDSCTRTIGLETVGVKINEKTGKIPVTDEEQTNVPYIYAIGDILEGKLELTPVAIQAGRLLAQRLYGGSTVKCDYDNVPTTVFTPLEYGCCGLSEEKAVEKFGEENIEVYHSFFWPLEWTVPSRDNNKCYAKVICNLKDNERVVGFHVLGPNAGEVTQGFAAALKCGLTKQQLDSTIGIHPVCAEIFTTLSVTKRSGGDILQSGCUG
Chain of Chromobox protein homolog 1 (Homo sapiens) (P83916 whole entry, looked up): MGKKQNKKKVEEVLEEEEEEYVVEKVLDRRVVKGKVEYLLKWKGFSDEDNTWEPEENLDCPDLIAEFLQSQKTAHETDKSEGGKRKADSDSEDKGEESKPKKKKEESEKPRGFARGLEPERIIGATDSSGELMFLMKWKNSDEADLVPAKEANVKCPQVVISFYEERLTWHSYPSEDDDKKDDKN

Turning to `NC(=O)C1=CN(C2OC(COP(=O)(O)OP(=O)(O)OC[C@H]3O[C@@H](n4cnc5c(N)ncnc54)[C@H](OP(=O)(O)O)[C@@H]3O)C(O)C2O)C=CC1` (stereo partly specified), the Potency result in experiment [1], in experiment [2], in [3], in [4], in experiment [7] and in experiment [8] was “inactive” each time. The Potency entry in experiment [9], in experiment [10] and in experiment [11] was “inactive” throughout. Further, the Potency in [5] is 5.3 nM (active). Moreover, the compound was called inactive in experiment [6] and in experiment [12]. Moreover, the viability change in experiment [11] was determined as 5.72%.

For the compound `CCCCCC(O)c1cccc(OCc2ccc3ccccc3n2)c1` (stereo unspecified), the Potency entry in experiment [1], in [2], in experiment [3], in experiment [4], in experiment [5] and in experiment [7] was “inactive” throughout. Also, the Potency result in experiment [8], in experiment [9], in experiment [10], in experiment [15], in experiment [17] and in experiment [18] was “inactive” each time. Also, the outcome in experiment [6], in [13], in experiment [14] and in [12] was inactive. Further, the activation in experiment [16] was -5.62% (inactive).

Consider `Cc1cc2c(cc1Cl)N(C(=O)Nc1ccc(Oc3cccnc3C)nc1)CC2`, for which the Potency result in experiment [1], in [2], in experiment [3], in [4], in experiment [7] and in experiment [8] was “inactive” each time. In [10], the Potency entry is “inactive”. The Potency in experiment [5] was 44700 nM (active); in [9], 14100 nM (active); in [11] it was 7310 nM (active). Moreover, the outcome in experiment [6] was inactive. Moreover, the viability change in experiment [11] is -19.7%.

Regarding `OCC1O[C@H]([S-])[C@H](O)[C@@H](O)[C@@H]1O.[Au+]` (stereo partly specified), the Potency entry in [1], in experiment [7], in [9], in experiment [10], in [15] and in experiment [11] was “inactive” in each case. Further, the Potency in experiment [2] was 75.2 nM (active); in experiment [3], 1500 nM (active); in experiment [4], 1500 nM (active); in [5] it was 2000 nM (active). For the same compound, the outcome in experiment [6] and in [12] was inactive. Besides, the viability change in experiment [11] is -19.1%.

As for `COc1cc(C(O)CO)ccc1OS(=O)(=O)O` (stereo unspecified), the Potency result in experiment [1], in [2], in experiment [3], in experiment [4], in experiment [5] and in experiment [7] was “inactive” in each case. The Potency result in experiment [8], in [9], in experiment [10], in [15], in experiment [17] and in experiment [18] was “inactive” in each case. The compound was called inactive in experiment [6], in experiment [13], in [14] and in experiment [12]. Besides, in experiment [16], the activation is -2.69% (inactive).

Consider `N[C@@H](CC(=O)O)C(=O)O`, for which the Potency entry in experiment [1], in experiment [2], in experiment [3], in experiment [4], in [5] and in experiment [7] was “inactive” throughout. The Potency entry in experiment [8], in experiment [9], in [10], in experiment [15], in experiment [11] and in experiment [17] was “inactive” throughout. The Potency entry in [18] was “inactive”. Also, the compound was classed as inactive in [6], in [13], in [14] and in [12]. Also, in experiment [16], the activation is 1.19% (inactive). The viability change in experiment [11] is -0.666%.

As for `NC(=O)C(=O)O`, the Potency entry in [1], in experiment [2], in experiment [3], in experiment [4], in experiment [5] and in experiment [7] was “inactive” in each case. Also, the Potency result in experiment [9], in [10], in [15], in experiment [11], in [17] and in experiment [18] was “inactive” throughout. Further, the result in [6], in [13] and in [14] was inactive. Further, the activation in [16] was 1% (inactive). Moreover, the viability change in [11] was 4.28%.

On to `N=C(N)SCCc1ccc(CCSC(=N)N)cc1`, for which the Potency entry in experiment [1], in experiment [2], in experiment [3], in [4], in [5] and in experiment [7] was “inactive” in each case. The Potency result in experiment [8], in experiment [9], in [10], in [15], in experiment [11] and in [17] was “inactive” each time. Further, the Potency entry in experiment [18] was “inactive”. The result in experiment [6], in experiment [13] and in [14] was inactive. The activation in experiment [16] was 1.12% (inactive). The viability change in experiment [11] is -6.92%.

Source of the values: PubChem BioAssay (NCATS).
